Nrf2 ARE act: qHTS of Nrf2 Activators. Potency, µM (titrated, usually from 46.1 µM), hits mostly activators. actives 0.31% (n = 410,000). AREc32 ARE-luciferase reporter (MCF7-derived line), luminescence, 24 h. AID 624171, 2012; also: nearly all actives have a fitted effect of over 65% in size
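AREc32 cells carrying an ARE-driven firefly luciferase, 1000 cells/well in OPTI-MEM with 5% FBS, dosed after overnight attachment and incubated 24 hr at 37 deg C. Steady-Glo luminescence read after 30 min at RT.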
IL-2 act: qHTS of IL-2 Activators; IL-2 activation reporter assay, cell-based qHTS; stimulated with anti-CD3/CD4/CD28 beads; in transgenic mouse T cells; activation, % (series mostly up to about 46 µM); actives 0.065% (n = 360,000); AID 652025, 2013; in the data active = activation above about 50%; inconclusive = mostly about 30% to 49%
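Readout is EGFP and DsRed signal by fluorescent plate cytometry after 18 h at 37 degrees C. Transgenic mouse T cells (750/well) received compound for 60 min before bead stimulation (anti-CD3, anti-CD4, anti-CD28); memory T cells served as non-tolerant control.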
Nrf2 inh: Nrf2 qHTS screen for inhibitors; actives 2.1% (n = 360,000); Potency, µM (top dose mostly 46 µM), actives largely listed as inhibitors; AID 504444, 2011; A549 ARE-Fluc reporter, luciferase luminescence, 18-24 h; also: nearly all actives have a fitted effect of over 60% in size
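Two sequential reads on A549 ARE_Fluc cells exposed to compound for 18-24 h: a CellTiter-Fluor fluorescence read for viability, then a luciferase luminescence read for Nrf2/ARE activity.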
A549 viability: Nrf2 qHTS screen for inhibitors: counterscreen for cytotoxicity; A549 ARE-Fluc cells, CellTiter-Fluor viability, 18-24 h; Potency, µM (doses to about 46 µM), actives largely listed as inhibitors; actives 0.16% (n = 390,000)
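A549 ARE_Fluc cells in 5% FBS OPTI-MEM were exposed to compounds in concentration-response for 18-24 h at 37 deg C. Viability was read by CellTiter-Fluor fluorescence (Ex 405/Em 525) after 30 min, before the luciferase read.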
Hits are given with their value; 0 = inactive; ? = inconclusive; - = no result given; [ ] = remark or other dose. Only some compounds are listed: those with a hit (about 2.3% of all), similar ones and a draw of the others. Unless noted, calls follow the shape of the dose curve; as a rule, active = well fitted curve in the direction sought with a large enough effect; inconclusive = small, poorly fitted or top-dose-only effect, or another doubt; inactive = no such curve, though single readings can be large; an effect the other way counts as inactive or inconclusive.

SMILES | Nrf2 ARE act | IL-2 act | Nrf2 inh | A549 viability
COc1ccc(C2Nc3ccc(Cl)cc3C(=O)N2Cc2ccccc2)cc1COc1ccc(NC(C)=O)cc1 (stereo not given) | - | - | ? | 0
N#C/C(=C\c1ccco1)Sc1nc2ccccc2s1 | 11µM | 0 | 0 | 0
COc1ccc(Nc2nc3ccccc3nc2NS(=O)(=O)c2ccc(NC(C)=O)cc2)cc1 | 0 | 0 | 0 | 0
COC(=O)c1ccc(-c2ccc([C@H]3[C@H]4C=CC[C@@H](C)[C@@H]4C(=O)N3Cc3ccccc3)c(F)c2)cc1 | 0 | 0 | 23.1µM | 0
CC(C)Cc1cc(C(=O)N2N=C(C(F)F)CC2(O)C(F)F)c2ccccc2n1 (stereo not given) | 0 | 0 | ? | 0
c1ccc(N2CC3COc4ccccc4C3=N2)cc1 (stereo not given) | 8.91µM | 0 | ? | ?
Cc1cccc(Nc2nc(N)c([N+](=O)[O-])c(N3CCCC(C)C3)n2)c1 (stereo not given) | 0 | 0 | 16.4µM | 0
S=C(NCC1CCCO1)Nc1ccc(Nc2ccccc2)cc1 (stereo not given) | 0 | 0 | 15µM | 0
CCN(C(C)=O)c1cnc(C=NNC(N)=S)c2ccccc12 | 0 | 0 | 8.2µM | ?
CCc1ccc(Nc2nc3ccccc3nc2NS(=O)(=O)c2ccccc2)cc1 | 0 | - | 23.1µM | 0
CCC(=O)NC(c1cccs1)c1cc([N+](=O)[O-])c2cccnc2c1OC (stereo not given) | 0 | 0 | - | -
FC(F)(F)c1ccc(C2[C@H]3CN(Cc4cccnc4)[C@H](c4ccccc4)C34CC2(c2cccnc2)C4)cc1 (stereo not given in full) | 0 | 0 | 26µM | ?
Cc1ccc(Cl)cc1Nc1nn2c(=O)c3ccc(C(=O)NCc4ccc(F)cc4)cc3nc2s1 | 0 | - | 0 | 0
O=C(Nc1cccc(S(=O)(=O)NC2=NCCC2)c1)c1cc(-c2ccco2)nc2ccccc12 | 10µM | 0 | 0 | ?
CCN(CC)c1nn2c(=O)c(C(=O)NCCc3ccc(C)cc3)cnc2s1 | 0 | - | 0 | 0
O=C(COc1ccc(Cl)cc1Cl)Nc1ccc(CN2CCOCC2)cc1 | 0 | 0 | ? | 0
COc1ccc(Nc2ccc3cc(S(=O)(=O)N4CCCC4)ccc3n2)cc1Cl | 0 | - | 25.9µM | 0
CC(C)S(=O)(=O)c1oc(-c2cccs2)nc1S(=O)(=O)c1ccc(F)cc1 | 0 | - | 18µM | ?
Clc1ccc(-c2noc3ncnc(NCCc4ccccc4)c23)cc1 | 0 | - | 0 | 0
CCN1CCN(C(c2ccc(F)cc2)c2sc3nc(-c4ccco4)nn3c2O)CC1 (stereo not given) | 0 | - | - | 0
O=C(Nc1nc(-c2cccs2)c(C(=O)C(F)(F)F)s1)c1ccccc1 | 0 | 0 | 20.6µM | 0
COc1ccc2nc(C)cc(SCC(=O)N/N=C/c3cccc4ccccc34)c2c1 | 0 | 0 | 16.4µM | 23.1µM
COC(=O)c1ccccc1NC(=O)CSc1c2c(nc3ccc(Cl)cc13)CCCC2 | 0 | - | 0 | 0
Cc1nn(-c2ccccc2)c(Cl)c1C(=O)N1CCN(c2ncnc3c2cnn3-c2ccccc2)CC1 | 0 | 0 | 20.6µM | ?
Cn1c(=O)n(C)c2cc([N+](=O)[O-])c(N3CCN(C(=O)c4ccccc4Br)CC3)cc21 | 0 | 0 | 18.4µM | ?
SMILES | Nrf2 ARE act | IL-2 act | Nrf2 inh | A549 viability
Cc1ccc(NC(=O)COC(=O)c2cccc3c2C(=O)c2ccccc2C3=O)c(C)c1 | 0 | 0 | ? | 0
O=C(/C=C/c1ccc2c(c1)OCO2)c1ccc[nH]1 | ? | 0 | ? | 0
CCOC(=O)c1ccc2c(c1)n(CC)c(/C=C/N(C)c1ccccc1)[n+]2CC | 0 | 0 | 3.26µM | ?
COc1ccc(N2CCN(C(=O)CCc3ccc(S(=O)(=O)NCC(C)C)cc3)CC2)cc1 | 0 | 0 | 26µM | 0
CCOc1ccc(CCNC(=O)CCn2c(=O)c3cccn3c3ccc(F)cc32)cc1OCC | 0 | - | 0 | 0
Fc1ccc2nncc(SCc3ccccc3Cl)c2c1 | 5.6µM | 0 | 0 | 0
O=S1(=O)N=C(Oc2ccccc2Br)c2ccccc21 | - | - | 0 | 0
CCOc1ccc(CCNC(=O)c2c(C)oc3ncnc(N4CCOCC4)c23)cc1 | 0 | - | 0 | 0
O=C(Nc1ccc(F)cc1)c1nn(-c2ccccc2)c(=O)cc1Cl | 0 | 0 | 18.4µM | ?
COc1cc(C(O)P(=O)(OC2CCCCC2)c2ccc(N(C)C)cc2)cc(OC)c1OC (stereo not given) | 0 | 0 | 0 | 0
O=C(NCc1cccnc1)c1ccc(S(=O)(=O)N2CCCCC2)cc1 | 0 | 0 | ? | 0[1.84 µM]
COc1ccc(CCC(=O)Nc2cccc(S(=O)(=O)N3CCCCCC3)c2)cc1OC | 0 | 0 | ? | ?
O=c1cc(-c2ccccc2)n2c(SCc3ccc([N+](=O)[O-])cc3)nnc2[nH]1 | 0 | - | - | 0
Cc1cc(Cl)ccc1OC(C)C(=O)Nc1ccc(S(=O)(=O)Nc2cnc3ccccc3n2)cc1 (stereo not given) | 0 | 0 | 8.2µM | 0
CN(Cc1ccccc1)C(=O)CSc1nnc(-c2cccc(Cl)c2)o1 | 0 | - | 0 | 0
CC(C)(C)c1ccc(OCCOCCn2c(-c3ccc(Cl)cc3)nc3ccccc3c2=O)cc1 | 0 | - | 0 | 0
C[C@@H]1CC[C@]2(C(=O)O)CC[C@]3(C)C(=CCC4[C@]56CC[C@@](O)(OC5)C(C)(C)C6CC[C@]43C)C2[C@H]1C (stereo not given in full) | 0 | 0 | 14.6µM | 0
O=[N+]([O-])c1ccc(C=NNc2ccccc2)cc1 | 0 | 0 | 0 | 0
CC(=O)N1c2ccc(Cl)cc2C2OCCC2C1c1ccco1 (stereo not given) | 0 | 0 | 0 | 0
CCc1nnc(NC(=O)c2ccc(S(=O)(=O)N(C)Cc3ccccc3)cc2)o1 | 0 | 0 | 7.31µM | 0
O=C(NCc1cccs1)c1ccc(CSc2nc3ccncc3n2Cc2cccc(F)c2)cc1 | 0 | - | ? | 0
CC(=O)c1ccc(NC(=O)CSc2nc3nn(-c4ccccc4)c(=O)c-3c3n2CCCCC3)cc1 | 0 | 0 | 0 | 0
CCOC(=O)Cc1ccc(NC(=O)N(Cc2ccc(CC)cc2)Cc2cn[nH]c2-c2ccc(OC)cc2)cc1 | 0 | - | 0 | 0
O=C(Nc1nc2ccccc2[nH]1)c1cccc(Cl)c1 | 5.01µM | 0 | ? | 0
Cc1ccc2onc(CNC(=O)Nc3cc(F)ccc3F)c2c1 | 0 | - | ? | 0
SMILES | Nrf2 ARE act | IL-2 act | Nrf2 inh | A549 viability
O=C(CCl)N(C1CCCC1)C1CCS(=O)(=O)C1 (stereo not given) | 0 | 0 | 20.6µM | 0
Cc1ccc(Nc2c(-c3ccc(C)s3)nc3cccc(C)n23)cc1 | - | - | ? | 0
CC1CC=CC2C1C(=O)N(Cc1ccccc1)C2c1ccc(C(F)(F)F)cc1 (stereo not given) | - | - | 0 | 0
CN1CCN(C(=O)CCN2C(=O)/C(=C\c3ccc(Cl)cc3Cl)SC2=S)CC1 | 13µM | 0 | ? | 7.3µM
O=C(NCc1ccco1)/C(=C/c1ccc(C(F)(F)F)cc1)c1nc2ccccc2[nH]1 | ? | 0 | ? | 0
COc1ccc(NC(=O)CC2C(=O)N(C)C(=S)N2CCc2ccc(F)cc2)cc1 (stereo not given) | 0 | 0 | 23.1µM | ?
CCC(CC)C(=O)Nc1nnc(S(=O)(=O)N(C)c2cc(C)cc(C)c2)s1 | 0 | - | 20.6µM | 0
Cc1ccc(O)c(NC(=O)c2noc3c2CCCC3)c1 | 7.94µM | - | 0 | 0
O=C(CSC1=Nc2ccccc2C2=NC(Cc3ccccc3)C(=O)N12)Nc1ccccc1F (stereo not given) | 0 | - | - | 0
COc1ccc(NS(=O)(=O)c2ccc3c(c2)CCC(=O)N3)cc1 | - | - | 0 | 0
Cc1ccc(-c2ccc(C3C4C=CCCC4(C)C(=O)N3Cc3ccccc3)c(F)c2)cc1 (stereo not given) | - | - | 0 | 0
